# Data taken from PMC7862700, “An all-to-all approach to the identification of sequence-specific readers for epigenetic DNA modifications on cytosine”.
# Experiments:
# Assay in all cases: DAPPL (digital affinity profiling via proximity ligation, sequencing); 10 mM Tris-HCl pH 7.5, 50 mM NaCl, 1 mM DTT, 4% glycerol, room temperature, 30 min; GST-TFs on glutathione beads, 16-mer random dsDNA library, 0.1% formaldehyde crosslink after washing; high values mean tight binding
# Conditions in all cases: protein: recombinant; tags: N-terminal GST; dsDNA, one strand shown
# FEV = target: T1, FEV (Homo sapiens, UniProt Q99581 1-238)
# T1 sequence: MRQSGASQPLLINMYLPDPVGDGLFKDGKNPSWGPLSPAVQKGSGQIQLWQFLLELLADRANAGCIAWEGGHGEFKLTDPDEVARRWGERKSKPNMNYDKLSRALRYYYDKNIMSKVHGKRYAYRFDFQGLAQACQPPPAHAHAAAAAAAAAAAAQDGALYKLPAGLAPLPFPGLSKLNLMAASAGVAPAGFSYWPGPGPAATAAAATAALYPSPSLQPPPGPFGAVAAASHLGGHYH
# Procedure, shortened: (§1)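 Binding signal is given per hexamer as its read frequency for a factor divided by its frequency in the tag-only sample. GST-fused human transcription factors were expressed in yeast, captured on glutathione beads, barcoded with DNA and pooled with that sample, then incubated with 200 nmole of a 16-mer random double-stranded DNA library in Tris/NaCl/DTT/glycerol buffer for 30 min at room temperature. The pools were then washed, crosslinked, proximity-ligated, amplified by PCR and sequenced on an Illumina NextSeq500.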
# ETV5 = ETV5 (Homo sapiens, UniProt P41161 1-510)
# Chain of ETV5 (P41161 whole entry): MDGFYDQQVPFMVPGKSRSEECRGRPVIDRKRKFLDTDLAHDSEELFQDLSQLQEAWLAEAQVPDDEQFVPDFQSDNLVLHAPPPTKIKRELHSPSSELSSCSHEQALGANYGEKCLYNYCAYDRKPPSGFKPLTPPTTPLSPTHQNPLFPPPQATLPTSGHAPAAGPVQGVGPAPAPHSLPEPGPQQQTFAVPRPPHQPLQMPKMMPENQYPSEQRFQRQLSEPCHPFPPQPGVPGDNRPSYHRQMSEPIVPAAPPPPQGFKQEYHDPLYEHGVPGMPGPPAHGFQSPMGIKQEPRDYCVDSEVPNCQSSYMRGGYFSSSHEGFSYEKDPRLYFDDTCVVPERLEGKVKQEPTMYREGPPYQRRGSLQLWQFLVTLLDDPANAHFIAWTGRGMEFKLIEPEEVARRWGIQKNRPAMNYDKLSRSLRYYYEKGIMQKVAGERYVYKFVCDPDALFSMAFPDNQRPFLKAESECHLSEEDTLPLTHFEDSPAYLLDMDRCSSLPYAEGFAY
# Procedure, shortened: as §1
# SPIC = target: T2, SPIC (Homo sapiens, UniProt Q8N5J4 1-248)
# T2 sequence: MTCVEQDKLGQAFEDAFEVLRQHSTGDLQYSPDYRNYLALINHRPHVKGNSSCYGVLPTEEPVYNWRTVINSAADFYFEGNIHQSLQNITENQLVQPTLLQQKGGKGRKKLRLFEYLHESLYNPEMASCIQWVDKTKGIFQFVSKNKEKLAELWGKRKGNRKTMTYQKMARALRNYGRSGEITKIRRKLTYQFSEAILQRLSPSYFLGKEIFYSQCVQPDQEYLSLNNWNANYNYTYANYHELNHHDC
# Procedure, shortened: as §1
# ELF4 = ELF4 (Homo sapiens, UniProt Q99607 1-663)
# Chain of ELF4 (Q99607 whole entry): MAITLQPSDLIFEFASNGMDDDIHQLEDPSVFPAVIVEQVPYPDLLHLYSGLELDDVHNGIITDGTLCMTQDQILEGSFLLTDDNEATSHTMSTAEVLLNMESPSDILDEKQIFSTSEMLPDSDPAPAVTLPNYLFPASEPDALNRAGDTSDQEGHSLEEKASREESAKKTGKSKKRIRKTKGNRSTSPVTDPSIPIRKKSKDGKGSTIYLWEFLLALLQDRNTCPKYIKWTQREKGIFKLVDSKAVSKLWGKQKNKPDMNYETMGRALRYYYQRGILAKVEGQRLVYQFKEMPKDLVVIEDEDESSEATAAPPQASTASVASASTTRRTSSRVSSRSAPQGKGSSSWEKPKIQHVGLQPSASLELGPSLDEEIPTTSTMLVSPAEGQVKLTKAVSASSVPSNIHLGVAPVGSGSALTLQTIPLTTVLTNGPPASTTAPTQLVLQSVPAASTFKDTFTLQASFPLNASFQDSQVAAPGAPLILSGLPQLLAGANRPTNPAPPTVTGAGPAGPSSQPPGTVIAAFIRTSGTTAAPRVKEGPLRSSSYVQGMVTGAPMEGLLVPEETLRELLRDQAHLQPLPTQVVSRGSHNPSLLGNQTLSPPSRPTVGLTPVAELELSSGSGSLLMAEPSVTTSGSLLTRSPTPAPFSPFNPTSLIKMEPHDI
# Procedure, shortened: as §1
# ELK4 = target: T3, ELK4 (Homo sapiens, UniProt P28324-2 1-405)
# T3 sequence: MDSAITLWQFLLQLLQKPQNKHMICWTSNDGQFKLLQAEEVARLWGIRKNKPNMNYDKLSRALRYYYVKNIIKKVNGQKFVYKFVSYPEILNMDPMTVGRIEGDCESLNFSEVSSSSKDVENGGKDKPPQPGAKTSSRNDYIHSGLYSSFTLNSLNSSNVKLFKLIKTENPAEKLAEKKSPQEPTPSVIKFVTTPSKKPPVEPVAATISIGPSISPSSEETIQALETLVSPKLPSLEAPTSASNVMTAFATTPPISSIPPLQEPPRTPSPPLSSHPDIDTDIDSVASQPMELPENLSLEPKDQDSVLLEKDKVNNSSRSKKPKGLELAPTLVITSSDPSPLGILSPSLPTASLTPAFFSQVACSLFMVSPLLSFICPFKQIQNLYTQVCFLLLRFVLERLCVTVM
# Procedure, shortened: as §1
# ETV2 = target: T4, ETV2 (Homo sapiens, UniProt O00321 1-342)
# T4 sequence: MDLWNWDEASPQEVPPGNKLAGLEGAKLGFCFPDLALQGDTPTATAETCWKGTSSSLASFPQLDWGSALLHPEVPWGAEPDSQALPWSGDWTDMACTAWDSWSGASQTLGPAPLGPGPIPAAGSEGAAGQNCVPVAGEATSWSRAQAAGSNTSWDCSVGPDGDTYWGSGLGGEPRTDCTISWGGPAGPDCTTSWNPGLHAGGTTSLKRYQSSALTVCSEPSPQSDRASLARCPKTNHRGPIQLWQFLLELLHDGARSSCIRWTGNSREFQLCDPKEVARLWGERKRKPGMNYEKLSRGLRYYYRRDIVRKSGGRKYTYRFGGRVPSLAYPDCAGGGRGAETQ
# Procedure, shortened: as §1
# ELF3 = target: T5, ELF3 (Homo sapiens, UniProt P78545 1-371)
# T5 sequence: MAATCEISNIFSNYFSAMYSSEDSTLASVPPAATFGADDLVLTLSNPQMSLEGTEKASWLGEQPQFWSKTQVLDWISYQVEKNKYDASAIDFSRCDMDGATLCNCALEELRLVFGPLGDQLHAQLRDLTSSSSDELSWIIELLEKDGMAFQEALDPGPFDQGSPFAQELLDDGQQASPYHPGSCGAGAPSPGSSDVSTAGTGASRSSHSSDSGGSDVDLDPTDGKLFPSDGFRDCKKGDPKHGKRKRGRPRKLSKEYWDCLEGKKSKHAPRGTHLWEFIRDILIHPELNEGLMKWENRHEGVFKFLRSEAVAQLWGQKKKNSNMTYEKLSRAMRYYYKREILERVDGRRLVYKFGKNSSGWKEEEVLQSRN
# Procedure, shortened: as §1
# ETV1 = ETV1 (Homo sapiens, UniProt P50549 1-477)
# Chain of ETV1 (P50549 whole entry): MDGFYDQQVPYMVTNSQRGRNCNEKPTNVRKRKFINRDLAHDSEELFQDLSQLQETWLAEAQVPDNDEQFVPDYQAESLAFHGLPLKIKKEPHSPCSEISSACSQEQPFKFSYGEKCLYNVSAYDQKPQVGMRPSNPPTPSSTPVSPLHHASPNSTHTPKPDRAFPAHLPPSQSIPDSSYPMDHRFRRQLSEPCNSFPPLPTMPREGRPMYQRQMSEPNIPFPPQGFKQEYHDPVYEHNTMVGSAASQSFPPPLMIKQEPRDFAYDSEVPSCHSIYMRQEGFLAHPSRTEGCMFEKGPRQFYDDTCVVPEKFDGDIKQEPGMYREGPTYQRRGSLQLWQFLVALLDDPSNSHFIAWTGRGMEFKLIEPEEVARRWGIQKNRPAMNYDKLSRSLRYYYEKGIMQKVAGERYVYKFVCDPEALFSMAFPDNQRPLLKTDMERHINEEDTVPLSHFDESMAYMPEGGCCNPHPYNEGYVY
# Procedure, shortened: as §1
# ERF = target: T6, ERF (Homo sapiens, UniProt P50548 1-548)
# T6 sequence: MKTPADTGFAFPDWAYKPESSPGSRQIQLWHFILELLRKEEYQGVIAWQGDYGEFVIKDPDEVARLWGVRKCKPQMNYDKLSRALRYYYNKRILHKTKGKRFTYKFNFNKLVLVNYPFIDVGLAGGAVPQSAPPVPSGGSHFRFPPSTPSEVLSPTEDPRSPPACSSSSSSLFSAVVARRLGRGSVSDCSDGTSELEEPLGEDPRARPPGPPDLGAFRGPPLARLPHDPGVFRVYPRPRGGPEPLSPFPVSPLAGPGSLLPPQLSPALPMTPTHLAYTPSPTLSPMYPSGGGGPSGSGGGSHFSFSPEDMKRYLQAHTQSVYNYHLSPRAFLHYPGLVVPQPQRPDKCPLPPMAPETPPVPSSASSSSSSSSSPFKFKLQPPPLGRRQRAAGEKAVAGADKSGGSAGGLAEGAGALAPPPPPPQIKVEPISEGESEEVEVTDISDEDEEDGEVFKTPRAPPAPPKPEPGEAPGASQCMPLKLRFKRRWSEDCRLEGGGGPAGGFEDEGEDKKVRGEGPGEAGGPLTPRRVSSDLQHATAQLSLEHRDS
# Procedure, shortened: as §1
# ETV3L = target: T7, ETV3L (Homo sapiens, UniProt Q6ZN32 1-361)
# T7 sequence: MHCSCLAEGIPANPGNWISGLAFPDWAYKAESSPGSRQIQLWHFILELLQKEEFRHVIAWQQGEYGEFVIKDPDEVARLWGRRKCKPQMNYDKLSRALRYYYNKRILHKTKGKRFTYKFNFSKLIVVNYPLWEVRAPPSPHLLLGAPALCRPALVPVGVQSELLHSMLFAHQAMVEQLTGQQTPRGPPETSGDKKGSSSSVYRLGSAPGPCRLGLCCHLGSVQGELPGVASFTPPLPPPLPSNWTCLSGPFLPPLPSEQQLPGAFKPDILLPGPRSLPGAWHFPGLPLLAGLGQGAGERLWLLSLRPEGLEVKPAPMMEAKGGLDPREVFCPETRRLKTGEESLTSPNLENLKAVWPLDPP
# Procedure, shortened: as §1
# ETS2 = target: T8, ETS2 (Homo sapiens, UniProt P15036 1-469)
# T8 sequence: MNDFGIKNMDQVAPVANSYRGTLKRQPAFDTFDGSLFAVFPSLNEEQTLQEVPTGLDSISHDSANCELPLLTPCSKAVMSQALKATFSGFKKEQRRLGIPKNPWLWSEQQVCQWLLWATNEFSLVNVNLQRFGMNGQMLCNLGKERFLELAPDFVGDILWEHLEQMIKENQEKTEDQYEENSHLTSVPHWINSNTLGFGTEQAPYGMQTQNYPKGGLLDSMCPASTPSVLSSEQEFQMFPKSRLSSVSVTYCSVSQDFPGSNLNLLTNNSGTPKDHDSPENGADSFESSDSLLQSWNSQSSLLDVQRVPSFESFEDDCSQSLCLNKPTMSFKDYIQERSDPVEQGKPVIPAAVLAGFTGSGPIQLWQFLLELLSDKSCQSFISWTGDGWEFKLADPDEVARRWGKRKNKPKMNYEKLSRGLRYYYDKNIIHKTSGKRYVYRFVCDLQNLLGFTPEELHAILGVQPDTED
# Procedure, shortened: as §1
# SPDEF = target: T9, SPDEF (Homo sapiens, UniProt O95238 1-335)
# T9 sequence: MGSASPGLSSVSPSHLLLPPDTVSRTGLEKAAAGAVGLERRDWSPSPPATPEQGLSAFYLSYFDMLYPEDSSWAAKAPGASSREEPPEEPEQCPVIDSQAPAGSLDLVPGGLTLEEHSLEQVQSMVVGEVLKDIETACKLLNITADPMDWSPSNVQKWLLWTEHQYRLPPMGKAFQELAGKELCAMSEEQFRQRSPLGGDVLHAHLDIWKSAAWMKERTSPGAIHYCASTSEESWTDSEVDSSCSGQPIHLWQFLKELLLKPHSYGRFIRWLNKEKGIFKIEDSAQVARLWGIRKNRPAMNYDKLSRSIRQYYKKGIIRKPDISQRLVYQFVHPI
# Procedure, shortened: as §1
# ETV7 = target: T10, ETV7 (Homo sapiens, UniProt Q9Y603 1-341)
# T10 sequence: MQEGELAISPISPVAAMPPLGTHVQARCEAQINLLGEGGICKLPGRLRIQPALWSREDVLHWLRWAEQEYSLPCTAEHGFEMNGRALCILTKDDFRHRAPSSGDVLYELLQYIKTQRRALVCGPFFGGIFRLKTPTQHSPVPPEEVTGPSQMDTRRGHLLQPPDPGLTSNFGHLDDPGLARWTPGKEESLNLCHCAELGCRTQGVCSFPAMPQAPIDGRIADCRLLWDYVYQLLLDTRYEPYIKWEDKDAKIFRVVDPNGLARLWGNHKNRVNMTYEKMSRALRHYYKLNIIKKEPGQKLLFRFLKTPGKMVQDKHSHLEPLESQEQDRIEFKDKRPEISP
# Procedure, shortened: as §1
# ELF5 = target: T11, ELF5 (Homo sapiens, UniProt Q9UKW6-2 1-255)
# T11 sequence: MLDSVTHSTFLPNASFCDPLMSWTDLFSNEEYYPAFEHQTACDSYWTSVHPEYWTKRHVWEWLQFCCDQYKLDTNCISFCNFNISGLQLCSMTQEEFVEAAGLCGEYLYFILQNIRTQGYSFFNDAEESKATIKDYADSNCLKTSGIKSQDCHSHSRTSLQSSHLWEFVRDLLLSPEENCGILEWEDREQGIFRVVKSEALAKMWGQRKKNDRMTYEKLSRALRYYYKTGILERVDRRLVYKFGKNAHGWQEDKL
# Procedure, shortened: as §1
# ETV3 = target: T12, ETV3 (Homo sapiens, UniProt P41162-2 1-143)
# T12 sequence: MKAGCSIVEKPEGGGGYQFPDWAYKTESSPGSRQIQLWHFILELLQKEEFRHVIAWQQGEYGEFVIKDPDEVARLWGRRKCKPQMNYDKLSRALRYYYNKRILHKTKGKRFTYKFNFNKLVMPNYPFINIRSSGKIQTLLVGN
# Procedure, shortened: as §1
# ETV6 = ETV6 (Homo sapiens, UniProt P41212 1-452)
# Chain of ETV6 (P41212 whole entry): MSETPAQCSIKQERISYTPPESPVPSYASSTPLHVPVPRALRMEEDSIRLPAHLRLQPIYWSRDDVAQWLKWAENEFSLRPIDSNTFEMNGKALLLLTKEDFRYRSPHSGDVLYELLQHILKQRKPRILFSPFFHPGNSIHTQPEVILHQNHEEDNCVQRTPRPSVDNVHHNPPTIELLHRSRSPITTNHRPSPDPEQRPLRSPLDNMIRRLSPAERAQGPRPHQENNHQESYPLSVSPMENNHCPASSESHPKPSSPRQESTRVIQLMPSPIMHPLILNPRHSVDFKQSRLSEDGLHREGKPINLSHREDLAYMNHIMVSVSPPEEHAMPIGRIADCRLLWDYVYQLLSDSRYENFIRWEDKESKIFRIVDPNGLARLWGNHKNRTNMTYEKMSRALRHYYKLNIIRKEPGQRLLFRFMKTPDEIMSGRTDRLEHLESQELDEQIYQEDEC
# Procedure, shortened: as §1
Sequence,binding signal (FEV),binding signal (ETV5),binding signal (SPIC),binding signal (ELF4),binding signal (ELK4),binding signal (ETV2),binding signal (ELF3),binding signal (ETV1),binding signal (ERF),binding signal (ETV3L),binding signal (ETS2),binding signal (SPDEF),binding signal (ETV7),binding signal (ELF5),binding signal (ETV3),binding signal (ETV6)
ATACGG,"1.16 fold enrichment (6-mer frequency, TF over GST control)","1.25 fold enrichment (6-mer frequency, TF over GST control)","1.2 fold enrichment (6-mer frequency, TF over GST control)","1.2 fold enrichment (6-mer frequency, TF over GST control)","1.03 fold enrichment (6-mer frequency, TF over GST control)","1.22 fold enrichment (6-mer frequency, TF over GST control)","1.25 fold enrichment (6-mer frequency, TF over GST control)","1.21 fold enrichment (6-mer frequency, TF over GST control)","1.28 fold enrichment (6-mer frequency, TF over GST control)","1.15 fold enrichment (6-mer frequency, TF over GST control)","1.22 fold enrichment (6-mer frequency, TF over GST control)","1.31 fold enrichment (6-mer frequency, TF over GST control)","1 fold enrichment (6-mer frequency, TF over GST control)","1.32 fold enrichment (6-mer frequency, TF over GST control)","1.31 fold enrichment (6-mer frequency, TF over GST control)","1.18 fold enrichment (6-mer frequency, TF over GST control)"
GAAGTG,"1.88 fold enrichment (6-mer frequency, TF over GST control)","1.73 fold enrichment (6-mer frequency, TF over GST control)","2.01 fold enrichment (6-mer frequency, TF over GST control)","1.6 fold enrichment (6-mer frequency, TF over GST control)","1.32 fold enrichment (6-mer frequency, TF over GST control)","1.65 fold enrichment (6-mer frequency, TF over GST control)","1.65 fold enrichment (6-mer frequency, TF over GST control)","1.86 fold enrichment (6-mer frequency, TF over GST control)","1.48 fold enrichment (6-mer frequency, TF over GST control)","1.53 fold enrichment (6-mer frequency, TF over GST control)","1.55 fold enrichment (6-mer frequency, TF over GST control)","1.47 fold enrichment (6-mer frequency, TF over GST control)","1.7 fold enrichment (6-mer frequency, TF over GST control)","1.79 fold enrichment (6-mer frequency, TF over GST control)","1.75 fold enrichment (6-mer frequency, TF over GST control)","1.93 fold enrichment (6-mer frequency, TF over GST control)"
